The values below come from the supplement of paper PMC10849652.

About 7,900 targets were measured; listed, in parts, are those with a hit and a random draw of the rest. About 0.6% of all pairs of compound and target were hits. Unmarked numbers belong to inactive results.

UniProt O15530, sequence (O15530 whole entry, looked up): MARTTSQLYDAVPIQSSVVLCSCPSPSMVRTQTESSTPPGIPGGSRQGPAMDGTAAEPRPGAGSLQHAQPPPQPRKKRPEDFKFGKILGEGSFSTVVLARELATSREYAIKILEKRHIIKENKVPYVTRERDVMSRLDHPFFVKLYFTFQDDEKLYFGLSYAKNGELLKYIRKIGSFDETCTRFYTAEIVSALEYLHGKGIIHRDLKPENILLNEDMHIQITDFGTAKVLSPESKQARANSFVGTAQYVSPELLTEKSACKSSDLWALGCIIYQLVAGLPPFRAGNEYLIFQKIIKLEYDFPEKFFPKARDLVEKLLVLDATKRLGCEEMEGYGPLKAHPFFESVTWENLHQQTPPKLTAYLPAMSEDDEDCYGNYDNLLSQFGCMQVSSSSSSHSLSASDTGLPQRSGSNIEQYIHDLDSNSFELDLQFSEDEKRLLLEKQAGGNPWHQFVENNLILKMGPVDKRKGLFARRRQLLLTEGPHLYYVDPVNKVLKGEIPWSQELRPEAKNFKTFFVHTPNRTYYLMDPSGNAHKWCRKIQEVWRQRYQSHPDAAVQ
UniProt P0CG38, sequence (P0CG38 whole entry, looked up): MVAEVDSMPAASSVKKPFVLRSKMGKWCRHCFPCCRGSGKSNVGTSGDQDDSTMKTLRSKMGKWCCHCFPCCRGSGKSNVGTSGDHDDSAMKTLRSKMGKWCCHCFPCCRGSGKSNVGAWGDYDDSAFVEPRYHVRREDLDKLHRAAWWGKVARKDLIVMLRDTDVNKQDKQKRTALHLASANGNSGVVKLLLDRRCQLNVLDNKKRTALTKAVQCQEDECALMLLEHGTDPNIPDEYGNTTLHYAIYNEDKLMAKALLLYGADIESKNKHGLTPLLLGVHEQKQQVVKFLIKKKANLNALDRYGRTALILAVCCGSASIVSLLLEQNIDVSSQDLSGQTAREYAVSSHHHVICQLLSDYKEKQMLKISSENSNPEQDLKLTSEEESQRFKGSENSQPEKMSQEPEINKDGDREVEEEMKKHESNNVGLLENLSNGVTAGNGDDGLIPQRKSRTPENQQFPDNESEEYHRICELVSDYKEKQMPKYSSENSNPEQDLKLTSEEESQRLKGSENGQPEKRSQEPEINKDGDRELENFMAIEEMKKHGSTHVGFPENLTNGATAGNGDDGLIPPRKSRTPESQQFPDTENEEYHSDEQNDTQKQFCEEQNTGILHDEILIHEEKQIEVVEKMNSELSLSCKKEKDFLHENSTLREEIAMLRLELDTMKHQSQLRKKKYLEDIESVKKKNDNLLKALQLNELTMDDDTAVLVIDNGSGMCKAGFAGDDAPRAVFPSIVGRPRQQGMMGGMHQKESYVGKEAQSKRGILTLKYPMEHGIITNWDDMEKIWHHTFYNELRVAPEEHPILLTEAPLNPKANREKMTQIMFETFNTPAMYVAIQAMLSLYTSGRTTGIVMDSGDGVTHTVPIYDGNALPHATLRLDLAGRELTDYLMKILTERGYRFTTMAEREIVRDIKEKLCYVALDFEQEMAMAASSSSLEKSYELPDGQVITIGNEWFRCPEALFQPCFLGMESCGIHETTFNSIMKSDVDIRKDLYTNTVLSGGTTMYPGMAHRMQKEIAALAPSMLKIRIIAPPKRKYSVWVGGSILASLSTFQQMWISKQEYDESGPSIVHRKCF
UniProt Q9BTU6, sequence (Q9BTU6 whole entry, looked up): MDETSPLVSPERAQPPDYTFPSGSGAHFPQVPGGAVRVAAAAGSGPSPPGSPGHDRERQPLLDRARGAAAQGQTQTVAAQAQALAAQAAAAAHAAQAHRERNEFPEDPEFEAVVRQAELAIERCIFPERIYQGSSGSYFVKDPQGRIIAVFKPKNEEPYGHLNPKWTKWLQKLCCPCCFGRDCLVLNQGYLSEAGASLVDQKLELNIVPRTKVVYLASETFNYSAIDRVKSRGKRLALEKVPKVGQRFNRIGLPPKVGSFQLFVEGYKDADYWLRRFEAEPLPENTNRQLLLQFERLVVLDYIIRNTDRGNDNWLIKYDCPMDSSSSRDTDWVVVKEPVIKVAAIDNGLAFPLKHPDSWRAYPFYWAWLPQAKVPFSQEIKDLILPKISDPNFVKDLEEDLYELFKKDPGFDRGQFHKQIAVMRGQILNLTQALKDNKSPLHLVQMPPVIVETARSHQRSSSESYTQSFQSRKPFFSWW
UniProt Q15126, sequence (Q15126 whole entry, looked up): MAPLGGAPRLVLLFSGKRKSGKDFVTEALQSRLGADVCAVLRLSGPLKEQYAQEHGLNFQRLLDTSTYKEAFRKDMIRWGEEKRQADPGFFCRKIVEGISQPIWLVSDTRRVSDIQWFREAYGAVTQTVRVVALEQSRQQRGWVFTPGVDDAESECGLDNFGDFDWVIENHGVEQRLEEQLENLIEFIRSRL
UniProt Q5JRX3, sequence (Q5JRX3 whole entry, looked up): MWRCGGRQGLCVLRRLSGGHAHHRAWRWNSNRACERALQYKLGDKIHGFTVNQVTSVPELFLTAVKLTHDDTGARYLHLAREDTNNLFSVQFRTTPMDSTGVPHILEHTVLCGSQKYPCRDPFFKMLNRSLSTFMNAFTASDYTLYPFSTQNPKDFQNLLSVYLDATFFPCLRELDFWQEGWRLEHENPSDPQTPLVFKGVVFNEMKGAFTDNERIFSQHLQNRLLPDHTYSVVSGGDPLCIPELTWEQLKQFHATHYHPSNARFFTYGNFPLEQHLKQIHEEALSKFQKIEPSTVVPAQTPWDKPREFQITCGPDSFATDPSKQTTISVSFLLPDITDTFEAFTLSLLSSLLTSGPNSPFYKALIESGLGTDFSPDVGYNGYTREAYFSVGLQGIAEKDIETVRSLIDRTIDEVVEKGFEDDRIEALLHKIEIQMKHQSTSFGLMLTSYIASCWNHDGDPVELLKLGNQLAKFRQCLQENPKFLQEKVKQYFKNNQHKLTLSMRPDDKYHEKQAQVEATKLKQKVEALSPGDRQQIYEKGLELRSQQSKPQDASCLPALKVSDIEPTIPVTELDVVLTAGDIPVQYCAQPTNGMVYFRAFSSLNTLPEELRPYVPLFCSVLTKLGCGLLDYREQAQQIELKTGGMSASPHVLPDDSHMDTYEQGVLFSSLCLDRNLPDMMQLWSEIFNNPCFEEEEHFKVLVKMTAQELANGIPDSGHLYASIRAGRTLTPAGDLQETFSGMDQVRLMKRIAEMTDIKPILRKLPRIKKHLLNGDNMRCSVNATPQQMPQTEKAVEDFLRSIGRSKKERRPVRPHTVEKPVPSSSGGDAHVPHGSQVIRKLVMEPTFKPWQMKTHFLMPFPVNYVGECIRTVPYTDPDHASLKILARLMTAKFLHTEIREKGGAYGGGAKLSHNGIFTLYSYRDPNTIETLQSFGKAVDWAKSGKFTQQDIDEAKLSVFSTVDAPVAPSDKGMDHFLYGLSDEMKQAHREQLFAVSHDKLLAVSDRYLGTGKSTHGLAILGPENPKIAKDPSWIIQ
UniProt O94806, sequence (O94806 whole entry, looked up): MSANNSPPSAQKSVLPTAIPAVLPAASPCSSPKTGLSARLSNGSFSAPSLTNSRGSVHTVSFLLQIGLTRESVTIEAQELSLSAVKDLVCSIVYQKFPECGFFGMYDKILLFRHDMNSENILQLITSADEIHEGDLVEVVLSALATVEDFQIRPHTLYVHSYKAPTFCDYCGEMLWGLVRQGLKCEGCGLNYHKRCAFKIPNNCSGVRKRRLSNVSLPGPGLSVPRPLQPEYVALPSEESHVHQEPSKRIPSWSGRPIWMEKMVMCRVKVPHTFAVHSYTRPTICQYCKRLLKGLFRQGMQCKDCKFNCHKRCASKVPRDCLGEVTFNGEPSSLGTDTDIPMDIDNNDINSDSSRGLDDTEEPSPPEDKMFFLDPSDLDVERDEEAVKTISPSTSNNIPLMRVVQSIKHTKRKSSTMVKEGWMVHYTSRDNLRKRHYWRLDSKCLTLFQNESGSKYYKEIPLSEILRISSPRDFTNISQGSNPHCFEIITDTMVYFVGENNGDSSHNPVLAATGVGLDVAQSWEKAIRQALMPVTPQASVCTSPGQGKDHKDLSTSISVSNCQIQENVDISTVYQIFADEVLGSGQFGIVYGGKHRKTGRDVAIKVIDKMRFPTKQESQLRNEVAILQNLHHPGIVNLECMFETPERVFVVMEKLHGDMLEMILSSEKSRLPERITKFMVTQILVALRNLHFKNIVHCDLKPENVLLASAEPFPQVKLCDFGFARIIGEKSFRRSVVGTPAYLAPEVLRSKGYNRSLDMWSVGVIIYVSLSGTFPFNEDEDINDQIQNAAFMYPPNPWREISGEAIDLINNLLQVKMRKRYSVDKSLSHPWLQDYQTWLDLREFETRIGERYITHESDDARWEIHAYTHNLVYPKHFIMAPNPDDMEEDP
UniProt P28065, sequence (P28065 whole entry, looked up): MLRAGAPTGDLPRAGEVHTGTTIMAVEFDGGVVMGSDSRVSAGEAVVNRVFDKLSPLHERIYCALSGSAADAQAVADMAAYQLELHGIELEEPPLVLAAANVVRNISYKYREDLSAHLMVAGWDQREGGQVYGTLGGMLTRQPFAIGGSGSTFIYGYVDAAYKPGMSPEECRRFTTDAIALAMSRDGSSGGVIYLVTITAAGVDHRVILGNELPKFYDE
UniProt P49643, sequence (P49643 whole entry, looked up): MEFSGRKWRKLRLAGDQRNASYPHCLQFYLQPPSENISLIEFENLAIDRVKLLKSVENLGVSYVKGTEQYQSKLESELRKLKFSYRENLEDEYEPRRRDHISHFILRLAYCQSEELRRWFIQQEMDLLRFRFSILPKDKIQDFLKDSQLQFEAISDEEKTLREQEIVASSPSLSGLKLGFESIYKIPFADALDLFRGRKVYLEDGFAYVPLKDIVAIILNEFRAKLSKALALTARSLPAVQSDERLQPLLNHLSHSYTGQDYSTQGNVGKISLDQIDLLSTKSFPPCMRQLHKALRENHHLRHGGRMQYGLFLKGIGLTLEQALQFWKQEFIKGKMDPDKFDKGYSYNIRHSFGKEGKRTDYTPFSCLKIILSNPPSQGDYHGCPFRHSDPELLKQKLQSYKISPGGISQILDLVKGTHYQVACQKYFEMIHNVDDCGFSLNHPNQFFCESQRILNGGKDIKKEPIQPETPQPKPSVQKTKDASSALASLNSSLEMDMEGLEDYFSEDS

Compound in the first experiment: CC1=C(SC2=C1C(=N[C@H](C3=NN=C(N32)C)CC(=O)N)C4=CC=C(C=C4)Cl)C
Nature of the experiment: log2 fold change, soluble protein after heating vs DMSO (PISA); higher = thermal stabilisation; K562 cells, 10 uM, 30 min; active = over 0.2 and 3.5 SD of the protein, either way, in both replicates (recomputed). In outline:
(§1)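 K562 cells at 2×10^6 cells/mL were exposed to 10 μM compound for 30 min, then aliquots were heated for 3 min across 48°C-58°C, pooled, and extracted in PBS containing 0.5% NP-40 at 4°C. The supernatant after 21,000xg for 90 min was taken as soluble protein and measured by TMTpro 16plex LC-MS/MS with channel sums equalised. Thermal stability is reported relative to control samples, with values from duplicates. Fold changes are given on a log2 scale.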
Turning to PDE4DIP isoform 4 (UniProt Q5VU43), the log2 fold change was 0.043. Same read-out and setting: the result for PEX5 isoform 4 (UniProt P50542) reads -0.147. Same read-out and setting: the result for PHKA1 (UniProt P46020) reads -0.078. As for PSMD8 (UniProt K7EK21), the log2 fold change is -0.11. The same measure, in the same setting: the same measure for PDE4DIP (UniProt E9PS60): 0.013. On the same count and under the same terms, the result for PRR14L (UniProt Q5THK1) reads -0.052; that for PCBP2 (UniProt F8VZX2), -0.107; that for PNN (UniProt Q9H307), 0.021. On the same count and under the same terms, the same measure for PRIM2 (UniProt P49643): 0.063; for PI4K2A (UniProt Q9BTU6): 0.043. Regarding PHC3 isoform 7 (UniProt Q8NDX5), the log2 fold change was -0.025.

Turning to PRUNE1 (UniProt Q86TP1), the log2 fold change was -0.002.

As to PRKD3 (UniProt O94806), the log2 fold change is 0.044. Still for that read-out and setting: the same measure for PSD3 (UniProt Q9NYI0): 0.045; for PRPF4B (UniProt Q13523): -0.098. POTEI (UniProt P0CG38): the log2 fold change was 0.012. The same measure, in the same setting: the same measure for PSMB9 (UniProt P28065): 0.138; for PDPK1 (UniProt O15530): 0.065; for PITRM1 isoform 2 (UniProt Q5JRX3): -0.08. Same read-out and setting: the result for POLB (UniProt P06746) reads 0.053; that for PSMA3 (UniProt H0YJ03), 0.193; that for PSMC1 (UniProt G3V4X1), -0.021. On to PCF11 (UniProt O94913), for which the log2 fold change is -0.02. With PMVK (UniProt Q15126), the log2 fold change was 0.004. PUM1 (UniProt Q14671): the log2 fold change was 0.116.

On to POGZ (UniProt Q7Z3K3), for which the log2 fold change is 0.056. Consider POLA1 (UniProt P09884), for which the log2 fold change was 0.105.

Compound in the next experiment: CC1=C2C(=CC=C1)N=C(N(C2=O)C3=CC=CC=C3C)CN4C=NC5=C(N=CN=C54)N
Described as above. In outline: as §1
As for PDE4DIP isoform 4 (UniProt Q5VU43), the log2 fold change is 0.046.

In the case of PEX5 isoform 4 (UniProt P50542), the log2 fold change is 0.043. On the same count and under the same terms, the result for PSMA3 (UniProt G3V4X5) reads 0.147. On the same count and under the same terms, the result for PKM isoform 2 (UniProt P14618) reads -0.057; that for PAN2 (UniProt Q504Q3), 0.053; that for PDE4DIP (UniProt E9PS60), -0.209.

PSMD8 (UniProt K7ERW6): the log2 fold change is 0.2.

For the target PRR14L (UniProt Q5THK1), the log2 fold change was 0.312. On to PRIM2 (UniProt P49643), for which the log2 fold change is 0.189.

As to PPP1R12C (UniProt Q9BZL4), the log2 fold change is 0.05.

With PI4K2A (UniProt Q9BTU6), the log2 fold change was 0.064.

Consider PTP4A3 (UniProt O75365), for which the log2 fold change is 0.391. With PRUNE1 (UniProt Q86TP1), the log2 fold change was 0.023. On to PPP2R5B (UniProt Q15173), for which the log2 fold change was -0.098. PRKD3 (UniProt O94806): the log2 fold change is -0.007. For the target PSD3 (UniProt Q9NYI0), the log2 fold change was 0.052.

In the case of PSMC3 (UniProt E9PLG2), the log2 fold change was -0.056.

In the case of PRPF4B (UniProt Q13523), the log2 fold change is 0. On the same count and under the same terms, the same measure for POTEI (UniProt P0CG38): -0.059; for PSMB9 (UniProt P28065): 0.179. With PDPK1 (UniProt O15530), the log2 fold change is 0.014. With PITRM1 isoform 2 (UniProt Q5JRX3), the log2 fold change is 0.048. Regarding PSMA3 (UniProt H0YJ03), the log2 fold change was 0.119. Consider PCNX1 (UniProt Q96RV3), for which the log2 fold change is 0.103. Still for that read-out and setting: the result for PCF11 (UniProt O94913) reads 0.068; that for PMVK (UniProt Q15126), 0.116. On the same count and under the same terms, the result for POGZ (UniProt Q7Z3K3) reads 0.099; that for POLA1 (UniProt P09884), 0.101.
